# Values joined by “and” are separate entries in the source; they are usually repeats but may differ in a detail not shown here. Equal values may be shown once. Out of some 16,000 compounds screened, about 5,700 (36%) were called active. About 24% were inconclusive and are not listed. The list shows a part of the results. Values without a mark were called inactive. Calls follow the shape of the dose curve; as a rule, active = well fitted curve in the direction sought with a large enough effect; inconclusive = small, poorly fitted or top-dose-only effect, or effect the other way; inactive = no such curve, though single readings can be large or run the other way.
# Biological target: Cytochrome P450 1A2 (Homo sapiens) (UniProt P05177)
# Sequence (P05177 whole entry, looked up): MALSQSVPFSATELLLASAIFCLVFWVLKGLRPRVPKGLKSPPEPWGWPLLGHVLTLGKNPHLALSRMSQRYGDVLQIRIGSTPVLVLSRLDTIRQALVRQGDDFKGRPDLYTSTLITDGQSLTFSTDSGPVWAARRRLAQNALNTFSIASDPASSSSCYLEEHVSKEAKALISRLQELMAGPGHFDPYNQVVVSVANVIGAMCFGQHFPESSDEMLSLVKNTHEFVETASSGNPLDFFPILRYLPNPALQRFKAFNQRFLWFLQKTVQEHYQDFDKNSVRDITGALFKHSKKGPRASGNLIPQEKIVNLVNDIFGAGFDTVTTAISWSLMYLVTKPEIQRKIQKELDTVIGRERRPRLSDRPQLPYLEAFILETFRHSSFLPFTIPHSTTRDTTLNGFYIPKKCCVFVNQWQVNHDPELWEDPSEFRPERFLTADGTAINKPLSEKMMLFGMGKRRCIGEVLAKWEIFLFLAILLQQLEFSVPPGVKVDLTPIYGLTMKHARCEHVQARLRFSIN
# Assay: Cytochrome panel assay with activity outcomes
# Conditions: recombinant CYP, pro-luciferin dealkylation, luminescence, p450-cyp1a2; series mostly up to 57.1 µM
# % is scaled to controls: 0 for no effect and ±100 for the full control effect.
Structure (SMILES),AC50,"activity, negative = inhibition"
Cn1c(=O)c2[nH]cnc2n(C)c1=O,inactive,
Cc1cc(NC(=O)CCC(=O)N2CCC3(CC2)OCCO3)no1,inactive,
CCCc1nc2ccccc2c(=O)n1-c1ccc(OC)cc1,12.6 µM (active),
O=C(O)CNC(=O)[C@@H](CS)Cc1ccccc1,inactive,
C[C@@H]1O[C@H](O[C@@H]2CC[C@@]3(C=O)[C@H]4CC[C@@]5(C)[C@@H](C6=CC(=O)OC6)CC[C@@]5(O)[C@@H]4CC[C@]3(O)C2)C[C@H](O)[C@@H]1O,inactive,
COc1cc(OC)c(/C=C2/C(=O)Nc3ccccc32)c(OC)c1,0.501 µM (active),
C[C@@]12CCC(=O)C=C1C=C[C@H]1[C@H]3CC[C@](O)(CCC(=O)O)[C@]3(C)CC[C@@H]12,inactive,
O=P(O)(O)CCP(=O)(O)O,,0.113% [at 11.4 µM]
COc1cc(C(=O)OC2C[C@H]3CC[C@@H](C2)N3C)ccc1O (stereo not given in full),inactive,
CCc1ccccc1NC(=O)NC1CC2CCC(C1)N2Cc1cccs1 (stereo not given),inactive,
CN1C2CCC1CC(OC(=O)c1ccc(Cl)cc1)C2 (stereo not given),inactive,
Oc1cccc2cccnc12,,-20% [at 11.4 µM]
CCc1ccccc1NC(=S)NC1CC2CCC(C1)N2Cc1ccco1 (stereo not given),inactive,
C[C@]1(O)CC[C@H]2[C@@H]3[C@@H](O)CC4=CC(=O)CC[C@@]4(C)[C@H]3CC[C@]21C,,1.44% [at 2.29 µM]
O=C(O)[C@H]1C[C@@H]1[C@H](NP(=O)(c1ccccc1)c1ccccc1)c1ccccc1,inactive,
C[C@]12CC[C@H](O)C[C@@H]1CC[C@H]1[C@H]2CC[C@]2(C)C(=O)CC[C@@H]12,inactive,
Cc1o[nH]c(=O)c1C[C@H](N)C(=O)O,inactive,
CCCCN1C(=O)C(C2c3ccccc3C(=O)N2Cc2ccccc2)C(=O)NC1=S (stereo not given),12.6 µM (active),
O=[N+]([O-])c1ccc(N2CCNCC2)cc1NCC1CCCO1 (stereo not given),1.41 µM (active),
CCNC(=O)[C@@H]1O[C@@H](n2cnc3c(N)ncnc32)[C@@H](O)[C@H]1O,inactive,
O=[N+]([O-])c1cc([As](=O)(O)O)ccc1O,,-2.41% [at 25.6 µM]
Clc1ccccc1-c1cncnc1NCCc1cnc[nH]1,1.58 µM (active),
NC(CCl)=N[C@H]1CN2CCC1CC2,,-4.08% [at 11.4 µM]
c1cc2cc(c1)C[n+]1ccc(c3ccccc31)NCc1ccc(cc1)CNc1cc[n+](c3ccccc13)C2,inactive,
CC(C)CN1CCC2(CC1)CCN(S(C)(=O)=O)CC2,inactive,

Structure (SMILES),AC50,"activity, negative = inhibition"
NCc1cc(=O)[nH]o1,inactive,
COc1cc([C@@H](O)CN)ccc1O,inactive,
Cc1sc2ccccc2c1CC1=NCCN1,2.51 µM (active),
CC[C@@H](CO)Nc1nc(NCc2ccccc2)c2ncn(C(C)C)c2n1,12.6 µM (active),
NS(=O)(=O)c1cc([C@@]2(O)NC(=O)c3ccccc32)ccc1Cl,inactive,
NS(=O)(=O)c1ccc(-c2ccc([As](=O)(O)O)cc2)cc1,,-0.225% [at 11.4 µM]
CS(=O)(=O)N1CCC2(CC1)CN(Cc1ccncc1)C2,inactive,
O=C1NC(=S)NC(=O)C1=Cc1cccc2cc3ccccc3cc12,0.398 µM (active),
CN(C)C(=O)Oc1ccc[n+](C)c1,inactive,
O=[N+]([O-])c1ccc2nc(N3CCNCC3)ccc2c1,2 µM (active),
COc1ccc(C(=O)O[C@H]2CC[C@@]3(C)[C@H]4CC[C@H]5[C@]3(C[C@]3(O)[C@H]6CN7C[C@H](C)CC[C@H]7[C@](C)(O)[C@]6(O)[C@H](O)C[C@]53O)O[C@]24O)cc1OC,,-20.9% [at 2.29 µM]
CCCN1CCC[C@H](c2cccc(O)c2)C1,inactive,
C[As+](C)(c1ccc(Br)c([N+](=O)[O-])c1)c1ccc(Br)c([N+](=O)[O-])c1.O=[N+]([O-])O,,-12.7% [at 11.4 µM]
O=C(Oc1ccccc1)N1CCC2(CCN(Cc3nccs3)CC2)CC1,inactive,
CC[C@@H](CO)NC(=O)[C@H]1C=C2c3cccc4c3c(cn4C)C[C@H]2N(C)C1,15.8 µM (active),
CCN1C[C@]2(C)CC[C@@H](O)[C@]34[C@@H]5CC6[C@@H](OC)C[C@@](O)([C@H]5[C@@H]6O)[C@@H](C[C@@H]23)[C@H]14,inactive,
CC(=O)Nc1ccccc1C(=O)OCC(=O)c1ccc2ccccc2c1,3.16 µM (active),
CCN(CC)C(=O)N[C@@H]1C[C@H]2c3cccc4[nH]cc(c34)C[C@@H]2N(C)C1,inactive,
Cc1ccccc1-c1cncnc1NCCc1cnc[nH]1,5.01 µM (active),
CCC12C=CCN3CCC4(c5cc(Br)c(OC)cc5N(C)C4C(O)(C(=O)OC)C1OC(C)=O)C32 (stereo not given),inactive,
CN1CC[C@@]23c4ccccc4N[C@H]1[C@]21CCN(C)[C@@H]3Nc2ccccc21,inactive,
CC(C)CCn1c(N)c(C(=O)NCc2cccs2)c2nc3ccccc3nc21,2.24 µM (active),
OC(c1ccccc1)(c1ccccc1)C1CCNCC1,inactive,
Cc1cc(OC(=O)CCCNC(=O)OC(C)(C)C)c2c3c(c(=O)oc2c1)CCC3,2.24 µM (active),
CC(C)NP(=O)(NC(C)C)OP(=O)(NC(C)C)NC(C)C,inactive,

Structure (SMILES),AC50,"activity, negative = inhibition"
CCCCc1nc2ccccc2c(=O)n1-c1ccc(Cl)cc1[N+](=O)[O-],inactive,
Cc1o[nH]c(=O)c1C[C@@H](N)C(=O)O,inactive,
CCN1C[C@]2(C)CC[C@H](O)[C@@]34[C@@H]5CC6[C@@H](OC)C[C@@](O)([C@@H]5[C@@H]6O)[C@H](C[C@@H]23)[C@H]14,inactive,
C=CCN1CCC2(C)c3cc(O)ccc3C[C@H]1[C@H]2C,inactive,
NNC(=O)c1ccc(O)cc1,inactive,
COc1cc2c3cc1Oc1cc(ccc1O)C[C@@H]1c4c(cc(OC)c(O)c4Oc4cccc(c4)C[C@H]3N(C)CC2)CC[N+]1(C)C,inactive,
CCN1C[C@@]2(COC)CC[C@H](O)[C@@]34[C@@H]2C[C@@H]([C@@H]13)[C@]1(O)C[C@@H](OC)C2C[C@H]4[C@H]1[C@H]2OC(C)=O,inactive,
Clc1cnc(Oc2ccc(Oc3ncc(Cl)cc3Cl)cc2)c(Cl)c1,inactive,
NC(=O)c1cc(N2CC2)c([N+](=O)[O-])cc1[N+](=O)[O-],inactive,
CC(=O)O[C@@H]1CN2CCC1CC2,inactive,
C[N+]1([O-])[C@@H]2CC(OC(=O)[C@@H](CO)c3ccccc3)C[C@@H]1[C@H]1O[C@H]12 (stereo not given in full),inactive,
COc1ccc2cc1Oc1ccc(cc1)C[C@H]1c3cc(c(OC)cc3CCN1C)Oc1c(OC)c(OC)cc3c1[C@@H](C2)N(C)CC3,,2.06% [at 2.29 µM]
C=CCn1c(O)c(C(C)=NCCCN2CCOCC2)c(=O)[nH]c1=O,inactive,
N#CC(C#N)=Cc1ccc(O)c(O)c1,5.01 µM (active),
C[C@H]1CC[C@]2(OC1)O[C@@H]1C[C@@H]3[C@@H]4CC[C@H]5C[C@@H](O)CC[C@]5(C)[C@@H]4CC(=O)[C@@]3(C)[C@H]1[C@@H]2C,inactive,
O=C(O)c1ccccc1-c1c2cc(Br)c(=O)cc-2oc2[c]([Hg])c(O)c(Br)cc12,15.8 µM (active),
COc1cc2c(cc1O)C[C@H]1c3c(cc(O)c(OC)c3-2)CCN1C,2.51 µM (active),
CCN1C[C@]2(C)CC[C@H](OC)[C@@]34[C@@H]2[C@H](OC(C)=O)[C@]2(OCO[C@@]25C[C@@H](OC)[C@@H]2C[C@@]3(O)[C@H]5[C@@H]2OC)[C@H]14,inactive,
C=C[C@H]1CN2CC[C@@H]1C[C@H]2[C@@H](O)c1ccnc2ccccc12,inactive,
CC(=O)NBr,inactive,
Cc1ccc(NC(=[OH+])c2cc3ccccc3cc2O)c(C)c1.Cc1ccc(NC(=[OH+])c2cc3ccccc3cc2O)c(C)c1.[Ni],0.251 µM (active),
O=C(c1cc2cc3ccc(Cl)cc3nc2o1)N1CCC2(CC1)OCCO2,6.31 µM (active),
CC(=O)[C@@H]1CC[C@@H]2[C@@H]3CCC4=CC(=O)CC[C@@]4(C)[C@H]3CC[C@]21C,inactive,
N[C@H](CCCCCP(=O)(O)O)C(=O)O,inactive,
NCCc1ccc(O)cc1,inactive,

Structure (SMILES),AC50,"activity, negative = inhibition"
CN1CCN(c2ccc3ccccc3n2)CC1,10 µM (active) and 3.16 µM (active),
CC(C)N[C@@H](C)Cc1ccc(I)cc1,10 µM (active),
c1ccc(CN2CCC3(CCNCC3)CC2)cc1,inactive,
CCCCc1nc2ccccc2c(=O)n1-c1ccccc1[N+](=O)[O-],14.1 µM (active),
c1ccc2sc(C3(N4CCCCC4)CCCCC3)cc2c1,inactive,
O=c1[nH]oc2c1CCNC2,inactive,
N[C@@H](Cc1ccccc1)P(=O)(O)O,,-13.6% [at 11.4 µM]
C=C1C(O)(c2ccccc2)C2CC[N+]1(C)CC2 (stereo not given),inactive,
N[C@@]1(C(=O)O)CC[C@H](C(=O)O)C1,inactive,
CCC1=C(C[C@H]2NCCc3cc(OC)c(OC)cc32)C[C@H]2c3ccccc3CCN2C1,,-6.07% [at 11.4 µM]
Cn1ccnc1,inactive,
C[C@H]1CC[C@@]2(NC1)O[C@@H]1C[C@@H]3[C@@H]4CC=C5C[C@@H](O)CC[C@]5(C)[C@@H]4CC[C@]3(C)[C@H]1[C@@H]2C,,-1.04% [at 11.4 µM]
CS(=N)(=O)CC[C@@H](N)C(=O)O (stereo not given in full),inactive,
C=C[C@]12CN(C)[C@H]3C1[C@@]1(C(=O)Nc4ccccc41)[C@H]1C[C@H]2[C@H]3CO1,inactive,
O=C(Nc1ccccc1)N1CCC2(CC1)CCN(C(=O)Oc1ccccc1)CC2,inactive,
COCC(=O)N1CCC2(CCCN(Cc3ccncc3)C2)CC1,inactive,
COc1cc2c(cc1OC)[C@H](C)NCC2,inactive,
CC(C)CCC1(CCN)C(=O)NC(=O)NC1=O,,-13.1% [at 11.4 µM]
CCn1cnc2c(Nc3cccc(Cl)c3)nc(N[C@@H]3CCCC[C@H]3N)nc21,15.8 µM (active),
O=C1NC(=O)N(CCNc2ncc(C(F)(F)F)cc2Cl)C(=O)C1/C=N/OCc1c(F)cccc1Cl (stereo not given),inactive,
O=C(O)[C@@H](Br)[C@H](Br)C(=O)O,,5.86% [at 11.4 µM]
CC(C)(O/N=C(\C(=O)N[C@@H]1C(=O)N2C(C(=O)[O-])=C(C[n+]3ccccc3)CS[C@@H]12)c1csc(N)n1)C(=O)O,,-8.23% [at 25.6 µM]
O=C1CN=C(c2cccs2)c2c(sc3c2CCCC3)N1,15.8 µM (active),
CN(C)Cc1c[nH]c2ccccc12,inactive,
CN(C)CCCc1c[nH]c2ccccc12,,-12.5% [at 11.4 µM]
